High-throughput results (PubChem BioAssay)
Sampled rows, rich in hits. Any-hit rate of the full collection: about 6%.
D1 antag: antagonists of human D1 dopamine receptor. HEK293 TREx D1 cells, calcium flux, dopamine EC80; active compounds read low. activity change, negative = inhibition, % at 10 µM. 360,000 tested, 3.2% active; in the data active means activity change below about -30%; further: on the % scale 0 is the no-effect control and ±100 the full control effect
Target sequence (P21728 whole entry, looked up): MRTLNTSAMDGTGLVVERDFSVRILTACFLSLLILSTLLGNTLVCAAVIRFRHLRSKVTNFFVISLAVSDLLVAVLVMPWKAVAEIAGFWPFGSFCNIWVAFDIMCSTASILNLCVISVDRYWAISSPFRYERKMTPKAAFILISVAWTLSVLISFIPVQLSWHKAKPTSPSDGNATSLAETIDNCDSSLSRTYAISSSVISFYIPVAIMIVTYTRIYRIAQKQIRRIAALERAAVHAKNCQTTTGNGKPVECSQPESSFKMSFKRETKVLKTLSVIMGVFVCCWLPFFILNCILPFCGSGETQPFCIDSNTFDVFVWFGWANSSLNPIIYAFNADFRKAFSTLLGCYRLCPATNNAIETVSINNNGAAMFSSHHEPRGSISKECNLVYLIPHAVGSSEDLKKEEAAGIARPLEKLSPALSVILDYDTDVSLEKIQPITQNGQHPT
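Tetracycline-induced HEK293 T-REx cells with force-coupled D1 receptor were loaded with a no-wash calcium dye. Compound was added after a 10 s baseline and read kinetically for 180 s; EC80 dopamine was then added and calcium flux followed another 180 s.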
D1 ag: activates the human D1 dopamine receptor; HEK293 T-REx D1 cells, calcium flux, agonist mode; 360,000 tested, 1% active; activation, % at 2 µM; in the data active means activation above about 30%; further: 0% is about no effect
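Inducible HEK293 T-REx D1 cells, force-coupled to calcium signalling, were plated at 4000 cells/well with tetracycline and held overnight at 30 C. After no-wash calcium dye loading, compound-evoked calcium rise over 180 s flagged agonists.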
D1 PAM: potentiators of human D1 dopamine receptor. P21728. HEK293 TREx D1 cells, calcium flux, dopamine EC20 potentiation. potentiation, % at 10 µM. 360,000 tested, 0.036% active; in the data active means potentiation above about 30%; further: 0% is about no effect
DRD3 agonist: D3 dopamine receptor (human) agonism | max activation, % | D3R DiscoveRx beta-arrestin cells, luminescence, 90 min | 410,000 tested, 0.58% active; in the data active means max activation above about 30%; further: 0% is about no effect
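Agonist-mode cell screen: cells plated at 1500/well and incubated overnight at 37 °C, then exposed to library compounds for 90 min at 37 °C. Detection reagent was added for 30–60 min at room temperature, and luminescence was read.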
DRD3 antagonist: D3 dopamine receptor (human) antagonism | P35462 | max response, negative = inhibition, % | 360,000 tested, 2.5% active | AID 652054 | D3R cells, DiscoveRx beta-arrestin luminescence, antagonist mode; active compounds read low; in the data active means max response below about -50%; inconclusive means no clear call, values can overlap the other calls; further: on the % scale 0 is the no-effect control and ±100 the full control effect
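Cells plated overnight at 1500 cells/well, then exposed to library compounds with dopamine controls for 90 minutes at 37 degrees C. DiscoveRx reagent added for 30–60 minutes at room temperature; luminescence read, quantitative HTS format.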
Starred values were filed as active, the others as inactive; ? = inconclusive; . = no result given; ! = a repeat was not active.

SMILES	D1 antag	D1 ag	D1 PAM	DRD3 agonist	DRD3 antagonist
COc1ccc(CCNC(=O)c2c([S-])n(-c3ccc(C)cc3)c3cccc[n+]23)cc1	-35*	1	-4	-6	-26
CCCOc1ccc(C(=O)NCC(c2cccs2)N(C)C)cc1 (stereo unspecified)	1	3	-12	-3	-2
COCCn1c(SCc2ccc(OC)c(F)c2)nnc1-c1ccncc1	19	1	1	-11	-10
Cc1ccc(Sc2cc(NCCCO)c([N+](=O)[O-])c3nonc23)cc1	2	10	3	-1	-10
CN(C)CCCN(Cc1ccccc1)C(=S)Nc1ccc(F)c(Cl)c1	-34*	35*	-1	-7	-15
COc1ccccc1CNC(=O)c1cc2sccc2n1Cc1ccc(F)cc1	-9	19	-3	-17	.
COc1ccc(CNC(=O)C(C)OC(=O)c2cccn2C)cc1 (stereo unspecified)	-7	0	2	1	-25
Cc1cc(NS(=O)(=O)c2ccc(NC(=S)NC(=O)c3cccnc3)cc2)no1	9	-1	-1	-15	-51*
C[C@@H](NC(=O)[C@@H]1Cc2ccccc2CN1)C(=O)Nc1ccc2c(c1)OCCO2	-1	2	-2	1	-2
O=C(N/N=C/C(Br)=C/c1ccccc1)NC1CCCCC1	.	1	-2	10	1
COc1ccc(-c2noc3c2-c2nc(C(C)C)sc2CC3)cc1	.	.	.	-3	114
CSc1sccc1/C=N/O	5	0	-5	14	-55*
COc1ccc2sc(-c3ccc(N(C)C)cc3)c(C#CCCO)c2c1	.	5	0	32*	122
CS(=O)(=O)N(Cc1ccc(Cl)cc1)c1ccc(C(=O)Nc2cccnc2)cc1	-38*	16	-10	14	-23
COC(=O)C1(C(=O)OC)C/C=C\CCN(S(=O)(=O)c2ccccc2[N+](=O)[O-])CC1	.	.	.	6	24
COc1ccc(C(=O)c2sc(Nc3ccccc3)nc2C)cc1	-12	15	11	8	3
CCOC(=O)C1(CC2CC2)CCN(Cc2cn[nH]c2-c2cccc(F)c2)CC1	-38*	1	-7	-3	12
COc1ccc(NC(=O)CSc2oc(-c3cccs3)nc2S(=O)(=O)c2ccccc2)c(OC)c1	0	6	0	59*	.
CC(=O)Nc1nonc1-c1nc2ccccc2n1Cc1ccccc1Br	-70*	1	-2	-4	.
O=C(Nc1nc(-c2ccccn2)cs1)c1ccc(F)c(S(=O)(=O)N2CCOCC2)c1	-8	1	-2	0	0
Cc1ccc(NC(=O)CSCC(=O)N(C)Cc2c(F)cccc2Cl)cc1	.	.	.	-3	?
Cc1ccc2c(CC(=O)N3CCN(S(=O)(=O)c4ccccc4)CC3)coc2c1	-28	4	1	1	6
O=C(O)c1[nH]n(-c2ccc(S(=O)(=O)O)cc2)c(=O)c1N=Nc1ccc(S(=O)(=O)O)cc1	.	.	.	-26	.
O=C(Nc1cccc([N+](=O)[O-])c1)Nc1cccc([N+](=O)[O-])c1	-45*	37*	-9	-2	-17
Clc1ccc(-c2csc(=Nc3ccccc3)n2Cc2ccc3c(c2)OCO3)cc1	14	-1	-2	-4	.
SMILES	D1 antag	D1 ag	D1 PAM	DRD3 agonist	DRD3 antagonist
OCC1(Cc2ccccc2)CCCN(Cc2ccc(-c3ccco3)cc2)C1 (stereo unspecified)	2	1	-6	-20	-90*
COC(=O)c1cc(OC)c(OC)c(OC)c1NC(=O)c1cc(=O)n(C)c(=O)n1C	-11	-1	-1	-13	.
COc1ccc(C(=O)Nc2nnc(SCC(=O)NCC3CCCO3)s2)cc1OC (stereo unspecified)	-30*	3	-12	13	13
COc1ccc(CN2[C@@H](CC(=O)O)c3cc(C(F)(F)F)ccc3S2(=O)=O)cc1	.	.	.	-7	-3
Cc1cccc(N2CCN(S(=O)(=O)c3ccc4c(c3)CC(=O)N4C)CC2)c1C	-30*!	9	-5	1	5
COc1ccc(S(=O)(=O)Nc2ccc3c(c2)OCCO3)cc1Cl	-32*	18	-8	-5	0
COC(=O)c1ccc(Oc2cc(C)nc(-n3nc(C)cc3C)n2)cc1	.	.	.	-28	-82*
